Out of some 4,100 compounds screened, about 1,600 (39%) were called active. Not shown: some 25% with an inconclusive outcome. Calls come from the whole dose curve; as a rule, active = well fitted inhibition curve with a large enough effect; inconclusive = small, poorly fitted or top-dose-only effect; inactive = no such curve, though single readings can be large or run the other way. This is one part of the list.
Potency is the fitted concentration of half-maximal effect.

The nature of this assay: qHTS Validation assay for Inhibitors of Plasmodium falciparum Dd2 growth in vitro. Note: nearly all actives have a fitted effect of over 70% in size. The note with it: P. falciparum Dd2 in RBCs, SYBR Green growth, 72 h; series mostly up to 28.7 µM. The text has this:
Malaria, a parasitic disease spread to humans through the bite of a Plasmodium infected Anopheles mosquito, continues to be a global health burden affecting millions of people, with an estimated 228 million cases and 405,000 deaths in 2018. Concerns about safety and limitations of current antimalarial treatments strongly emphasize the need to develop new therapeutic options. The scarce number of chemotypes and validated drug targets with efficacy against the liver stage, have hindered development of new antimalarials. To address this, a chemoprophylactic drug discovery effort was conducted through a combined phenotypic high-throughput asexual blood stage and liver stage screen, providing a robust foundation to identify liver-stage active lead chemotypes. Compounds were initially screened against Plasmodium falciparum Dd2 strain parasites using a in vitro SYBRGreen-1 based 72 hr proliferation assay to identify novel chemotypes to advance to liver stage assays. NIH/NCATS Early Translation Branch Assay Submitter (PI): Anton Simeonov Ph.D.
[…] Assay Protocol: PROTOCOL TABLE (as described by Inglese et al., 2007) SEQUENCE No. (e.g., 1, 2, 3, etc.); PARAMETER (e.g., Cells, Incubation, Reagent, etc.); VALUE; DESCRIPTION SEQUENCE, Parameter, Description 1; Reagent; 3 uL complete malaria growth medium, 1536 TC treated Black clear bottom plate 2; Controls; 23 nL positive control artesunate (300 nM final) to column 1; Neutral control DMSO to columns 2-4 3; Compound; 23 nL of compounds in dose response concentration (29 uM to 0.5 nM final) 4; Reagent; 5 uL malaria infected red blood cells (2.5% hematocrit final, 0.3% parasitemia 5; Time; 72 hours at 37C (5% O2, 5% CO2, 90% N2; 95% Rh) 6; Reagent; 2 uL lysis buffer/SYBRGreen-1, 25 sec shake immediately following dispense 7; Time; ~16 hours at 37C (5% O2, 5% CO2, 90% N2; 95% Rh) 8; Detector; EnVision (PerkinElmer) bottom read at 485/14nm excitation and 535/25 nm emission NOTES (numbers refer to sequence above): 1; Complete Malaria Growth Media: 1X RPMI-1640 w/L-glutamine, 5.5g/L Albumax II, 367 uM Hypoxanthine, 25 mM HEPES, 0.25% Sodium Bicarbonate, 35 uM Gentamicin sulfate 2; Controls were added using the Kalypsis Pintool (Wako USA) equipped with 1536 pinhead 3; Compounds were added in a 7-point, titration with a high final concentration of 29 uM by Pintool from seven inter-plate titrations of library plates and two DMSO control plates at the beginning and end (see Yasgar et al., 2008). 4; Red blood cells infected with Plasmodium falciparum Dd2 parasites were used. 6; Lysis buffer: 20 mM Tris-HCl, 10 mM EDTA, 0.16% Saponin, 1.6% Triton-X, 10X SYBR Green. REFERENCE: Inglese J, Shamu CE, Guy RK. 2007. Reporting data from high-throughput screening of small-molecule libraries. Nat Chem Biol. doi:10.1038/nchembio0807-438 Yasgar A, Shinn P, Jadhav A, Auld D, Michael S, Zheng W, Austin CP, Inglese J, Simeonov A. 2008. Compound Management for Quantitative High-Throughput Screening. J Lab Autom 13:79-89. doi:10.1016/j.jala.2007.12.004
(In qHTS, concentration-response curves come from the screen itself.)
`COCCN1Cc2ccc(NCC(C)C)nc2C(C)(C(=O)Nc2ccncc2)C1` (stereo not drawn): the Potency is 21.7 µM (active).
The value for `Cc1ccc(-c2noc(-c3ccc(N4CCCC4)c([N+](=O)[O-])c3)n2)cc1` was “inactive”; that for `COCCN(CCOC)c1nc(N)c2c(N)nc3c(c2c1C#N)CC(=O)N3Cc1ccc(Cl)cc1` was 5.96 µM (active).
Take `COCCCNC(=O)CCN(CCC(C)C)C(=O)c1cc(C)oc1C`: the Potency result is “inactive”.
The figure for `CCN1CCN(c2cc(C)c3cc(NC(=O)/C=C/c4cccc(OC)c4OC)ccc3n2)CC1` is 5.96 µM (active); for `O=C(Nc1ccc([C@@H](O)[C@H]2COCC(=O)N2Cc2ccc(F)cc2)cc1)c1ccc2c(c1)OCO2` it is “inactive”; for `COC(=O)c1cc(C(=O)c2ccc(Cl)cc2Cl)cn1C` it is 13.3 µM (active).
Turning to `COc1ccc(C(=O)N2CCC3(CC2)COc2ccccc2CN3)cc1`, the Potency is 10.6 µM (active).
The entry for `COCCn1cnc2ccc(-c3ccccc3)nc2c1=O` is “inactive”; for `CC1CCCCN1c1ccc(N)cc1C(N)=O` (stereo not drawn) it is “inactive”.
Take `CC(C)c1ccc(CC(=O)N2CCCc3ncc(C(=O)NCCc4c[nH]c5ccccc45)cc32)cc1`: the Potency was 15 µM (active).
The value for `CC(C)c1ccc(C2c3[nH]c4ccccc4c3C[C@H]3C(=O)N(c4ccccc4C(=O)N4CCC(C(=O)O)CC4)C(=O)N23)cc1` (stereo partly drawn) was 6.68 µM (active); that for `CCN1CCN(C(=O)c2ccc3c(Cl)c4c(nc3c2)CCCC4)CC1` was “inactive”.
The value for `COC(=O)[C@H](Cc1ccc(OC)cc1)NC(=O)[C@H]1CN(C(=O)c2ccc(N(C)C)cc2)CCN1C(=O)c1cccs1` was 0.188 µM (active); that for `CCOC(=O)C(C)/C(C)=N/NC(N)=S` (stereo not drawn) was 2.66 µM (active).
The entry for `CCC(C)c1ccc(NC(=O)c2cccnc2)cc1` (stereo not drawn) is “inactive”; for `CCC1CCCCN1CCCNC(=O)c1ccc2c(c1)sc1nc(-c3ccc(F)cc3)cn12` (stereo not drawn) it is 1.5 µM (active).
In the case of `COc1ccc(-c2cc(N3CCCC(NC(=O)c4cccc(F)c4)C3)n[nH]2)cc1` (stereo not drawn), the Potency result is “inactive”.
The entry for `COc1ccc(N2Cc3c(ncnc3N3CCN(Cc4ccccc4)CC3)N(C)CC2=O)cc1` is “inactive”.
The value for `O=C(NCc1ccccc1)c1ccccc1OC1CN(Cc2ccc(O)c(F)c2)C1` was 15 µM (active).
The figure for `CCN(CCCNC(=O)c1nn(-c2ccc(OC)c(Cl)c2)c(=O)c2c1c1ccccc1n2C)c1cccc(C)c1` is 15 µM (active); for `CC(C)(C)OC(=O)N1CCC(CNC(=O)c2ccc(F)cc2)CC1` it is “inactive”.
Regarding `CCC(C)NC(=O)C1CCC(CNS(=O)(=O)c2cccc3nsnc23)CC1` (stereo not drawn), the Potency entry is “inactive”.
The value for `CCN1C(=O)C2(CCN(S(=O)(=O)c3ccc(Cl)cc3C)CC2)c2ccccc21` was 5.31 µM (active).
`Cc1c(O)c(CN2CCCC2)cc2c1oc(=O)c1ccccc12`: the Potency was 2.66 µM (active).
The figure for `CCOC(=O)c1nnn(-c2nonc2-n2cccc2)c1CN1CCCCC1` is 7.5 µM (active); for `O=[N+]([O-])c1ccc(S(=O)(=O)N2CCn3cccc3C2c2ccc(Br)cc2)cc1` (stereo not drawn) it is 5.96 µM (active).
In the case of `CC(=O)Oc1c(-c2ccc(NC(=O)CC(C)C)cc2)c(-c2ccc(F)cc2)nn1-c1ccc(F)cc1`, the Potency was 13.3 µM (active).
The value for `C=C(C)COc1ccc(-c2[nH]ncc2Oc2ccccc2OCC)c(O)c1` was 2.99 µM (active).
Turning to `N=c1ccn(Cc2c(Cl)cccc2Cl)cc1`, the Potency entry was “inactive”.
As for `COc1ccc(OC)c(NC(=O)c2cc(-c3cc(Cl)ccc3O)n[nH]2)c1`, the Potency is 4.73 µM (active).
The value for `Cc1ccccc1CN1CCc2nc(C(=O)NCCOc3ccccc3)oc2CC1` was “inactive”; that for `COC(=O)c1ccc2nc(C[C@@H]3C[C@@H](C(C)C)[C@H](CNC4CCCCC4)C=C3C)[nH]c2c1` was 8.41 µM (active).
As for `O=C1CCCCN1Cc1nc(C2CCOC2)no1` (stereo not drawn), the Potency entry was “inactive”.
Consider `O=C(NCc1ccccc1)N1CCC2(CC1)CC(N(C(=O)c1ccccc1)C1CC1)CCO2` (stereo not drawn), for which the Potency entry was “inactive”.
As to `O=C(CSc1nc(Nc2ccccc2)nc(N2CCOCC2)n1)Nc1cc(Cl)ccc1O`, the Potency was 2.37 µM (active).
The value for `CN(C1CCOCC1)C1CCN(C(=O)c2cccc(Cl)c2)CC1` was “inactive”; that for `COc1cc2nc(NCc3ccc(C)cc3)n3nc(-c4ccccc4)nc3c2cc1OC` was 0.266 µM (active); that for `CC(C)c1noc(-c2cccn3c(CNC(=O)c4cccc(Cl)c4)nnc23)n1` was “inactive”.
The entry for `c1ccc(-c2noc(-c3ccn4c(CN5CCSCC5)nnc4c3)n2)cc1` is “inactive”.
The value for `Cc1ncsc1CN1CCCN(Cc2ccncc2)C(c2ccccc2)CC(=O)NCC1` (stereo not drawn) was 8.41 µM (active); that for `Cc1ccc(Nc2nc3nonc3nc2Nc2cccc(C(F)(F)F)c2)cc1Cl` was 2.11 µM (active).
In the case of `CC(C)C[C@@]12C(=O)N(c3cccc(Br)c3)C(=O)N1[C@H](c1ccc(F)cc1)[C@@H]1C(=O)N(C3CCCCC3)C(=O)[C@@H]12`, the Potency is 7.5 µM (active).
The figure for `O=C(NNc1ccnc2cc(Cl)ccc12)C1CCCCC1` is 7.5 µM (active); for `CCOC(=O)c1c(S(=O)(=O)N2CCCC(C(=O)N3CCN(c4cccc(C)c4C)CC3)C2)c(C)n(C)c1C` (stereo not drawn) it is 1.06 µM (active).
The figure for `O=c1[nH]c(N2CCOCC2)nc2c1CCN(Cc1cc(F)c(F)cc1F)CC2` is 15 µM (active).
The entry for `Brc1ccc(-c2ccnc3nc(-c4cccs4)nn23)s1` is “inactive”.
With `Cc1cccc(CN2CCN(C(=O)CCl)CC2)c1`, the Potency is 13.3 µM (active).
The value for `O=C(c1cnc2n1CCN(CCc1ccccc1)CC2)N1CCC(c2ccccc2)CC1` was “inactive”; that for `O=C(C1CCC1)N1CCC2(CC1)CC(N(Cc1ccccc1)C1CC1)CCO2` (stereo not drawn) was “inactive”; that for `CCCn1nnc(NC(=S)NC(=O)Cc2ccccc2)n1` was “inactive”.
The figure for `COc1ccc(C(=O)N2CCC3(CC2)OC(=O)N(Cc2ccc(O)cc2)C3(C)c2ccccc2)cn1` (stereo not drawn) is 6.68 µM (active); for `COCCCNc1nc2cc(OC)c(OC)cc2c2nc(-c3ccccc3)nn12` it is 0.237 µM (active); for `O=C(c1ccc([N+](=O)[O-])o1)N1CCN(c2nc3c(Cl)cccc3s2)CC1` it is 4.22 µM (active).
For the compound `Cc1ccccc1CNC(=O)CC1C(=O)NCCN1Cc1c(F)cccc1Cl` (stereo not drawn), the Potency result was “inactive”.
The value for `O=C(Nc1cccc2ccccc12)O[C@@H]1CO[C@H]2[C@@H]1OC[C@@H]2n1nnnc1-c1ccc(-c2ccccc2)cc1` was “inactive”; that for `COCCNC(=O)[C@H]1C[C@H](Oc2ccccc2)CN1C(=O)c1ccccc1OC` was “inactive”; that for `O=C(C1CC1)N1CCc2cc(Br)cc(S(=O)(=O)N3CCN(c4cccc(C(F)(F)F)c4)CC3)c21` was 4.73 µM (active).

(Values after PubChem BioAssay AID1347416 (National Center for Advancing Translational Sciences (NCATS), 2020).)
